# Reference: PubChem BioAssay (NCI)
# Compounds without any hit were thinned out: in the full panel of roughly 83,000, 20% have a hit.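 The endpoint reported here, percent growth, reads 100 for growth as untreated, 0 for no net growth and -100 for all cells dead.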 A number with no mark means an inactive call. Activity calls are given as the source filed them. The calls were made as follows: active = growth percent below 10; inactive = the rest.
# System: HT29 colon
# Assay: NCI-60 one-dose screen, 48 h (100 = growth as untreated, 0 = no growth, -100 = all killed)
# Conditions: 10 µM unless noted
row,Structure (SMILES),growth
1,COc1ccccc1/C=C/C1=C(C)CCC(c2ccccc2OC)C1C (stereo not given),5.56% (active)
2,COc1cc(OCc2cccc(-c3ccc4c(c3)OCCO4)c2C)cc(OC)c1C=O,67.6%
3,COc1ccccc1-c1nc2ccc3[nH]ncc3c2c2c1CCCC2,67.5%
4,CC(=O)OCCOc1cc(Cl)c(Cl)cc1Cl,103%
5,CC1(C)CC(=O)C2=C(C1)OC(C(=O)c1ccccc1)C2c1cccc(Oc2ccccc2)c1 (stereo not given),43.1%
6,CC1OC(C(=O)N2CCN(CCO)CC2)CC1COC1CCCCC1 (stereo not given),106% [50 µM]
7,COc1ccccc1NC(=O)n1c(=O)cc(C)c2ccc(O)cc21,106%
8,COc1ccc2c(c1)C(c1c[nH]c3ccccc13)(c1c[nH]c3ccccc13)CCO2,23.8%
9,CC(C)(C)n1cc(-c2ccnc(NCCNS(=O)(=O)c3cccc4ccccc34)c2)c(-c2cccc(O)c2)n1,6.71% (active)
10,COc1cc(C2=Nc3c(N)nc(N)nc3NC(c3cccc(Nc4ccnc5cc(C(F)(F)F)ccc45)c3)C2)cc(OC)c1OC (stereo not given),45.5%
11,Nc1nc(=O)n([C@H]2CC=C(CO)O2)cc1F,91.9%
12,CS(=O)(=O)c1ccc(/C(=N/NC(N)=S)c2ccc(F)cc2)cc1,107%
13,O=c1n(C2OC(CO)C(O)C2O)ccc2nccn12 (stereo not given),108%
14,Cc1c(N2CCCCC2)[nH]c2ccccc12,104%
15,O=C1CCc2c(sc3[nH]c(=S)n(-c4cc(C(F)(F)F)cc(C(F)(F)F)c4)c(=O)c23)C1,0.73% (active)
16,Nc1nc(N)c2c(n1)NC(c1ccc3c(c1)OCO3)CC(c1cccc(Nc3ccncc3)c1)=N2 (stereo not given),61.3%
17,CCCCCCCC/C=C\CCCCCCCCOc1ccc(CC(=O)NCC[N+]2(C)CCCC2)cc1,18.4%
18,Cn1cc(-c2csc(-c3cn(CCO)c4ccc(F)cc34)n2)c2cccnc21,18.2%
19,CCOC(=O)C1=CCC(n2cc(F)c(=O)[nH]c2=O)O1 (stereo not given),105%
20,CC1(C)CC[C@]2(CO)CC[C@]3(C)C(=CC[C@@H]4[C@@]5(C)CCNCC(C)(C)[C@@H]5CC[C@]43C)[C@@H]2C1,12%

row,Structure (SMILES),growth
1,O=C(CN1C(=O)NC2NC(=O)NC21)N/N=C/c1cccc([N+](=O)[O-])c1 (stereo not given),107%
2,[2H]C([2H])([2H])Oc1ccc(/C=C/C(=O)/C=C(O)/C=C/c2ccc(OC([2H])([2H])[2H])c(OC([2H])([2H])[2H])c2)cc1OC([2H])([2H])[2H],10.7%
3,Cc1nn(C)c2ncnc(Nc3ccccc3Br)c12,97.7%
4,COc1cc(NC(=O)c2cncnc2Nc2ccc3c(ccn3Cc3cccc(F)c3)c2)cc(OC)c1,20%
5,C=C1CC[C@@H]2[C@](C)(COC(C)=O)[C@H](OC(C)=O)CC[C@@]2(C)[C@@H]1CC(Nc1ccc(S(=O)(=O)Nc2nccc(C)n2)cc1)C1=CCOC1=O (stereo not given in full),-28.2% (active)
6,Cc1nc2c(c(-c3ccccc3)n1)Cc1c(ccc3ccccc13)O2,89.1%
7,CCCc1cc(CCC)n2nc(N)nc2n1,108%
8,Clc1ccc(C2=Nn3c(nnc3-c3cc(Cl)cc(Cl)c3Cl)SC2)cc1,6.41% (active)
9,CCN(CC)CCN1C(=O)c2c(c(C)c3c(oc4cc(OC)ccc43)c2C)C1=O,96.8%
10,O=C1c2cccnc2C(=O)c2c1c(C(=O)OCCCN1CCOCC1)c1ccccn21,-67.8% (active)
11,CCCCN(CCC#N)C(N)=O,114%
12,O=C(OCC(O)(CO)C(=O)NC12CC3CC(CC(C3)C1)C2)c1ccc(Cl)cc1 (stereo not given),94.8%
13,CC1(C)C2=C(C(=O)N1Cc1ccccc1)C(c1ccco1)N(C(=O)C1CCC1)CCN2 (stereo not given),106%
14,CN1CC(c2ccccc2)C(C(=O)c2ccc(Br)cc2)C12C(=O)Nc1ccccc12 (stereo not given),87.2%
15,Nc1ncc(-c2ccc3ncnc(N4CCc5cc(F)c(Cl)cc54)c3c2)cn1,41.8%
16,CCCCCN(CCCCC)CC(O)c1c(Cl)ccc2ccccc12 (stereo not given),31.4%
17,CNC(=O)c1cc(Oc2ccc3nc(NC(=O)NC(C)C)sc3c2)ccn1,33.3%
18,Nc1ccc(Cl)c2c(=O)c3ccccc3[nH]c12,100%
19,CNC(=O)c1cc(Oc2cccc3nc(NC(=O)Nc4ccc(F)cc4F)ccc23)ccn1,35.9%
20,N#Cc1c(-c2ccc(F)cc2)cc(-c2cccc(Cl)c2)[nH]c1=O,110%

# System: SNB-75 CNS
# Assay: as above
# Conditions: 10 µM unless noted
row,Structure (SMILES),growth
1,COc1ccccc1/C=C/C1=C(C)CCC(c2ccccc2OC)C1C (stereo not given),42.2%
2,COc1cc(OCc2cccc(-c3ccc4c(c3)OCCO4)c2C)cc(OC)c1C=O,81.2%
3,COc1ccccc1-c1nc2ccc3[nH]ncc3c2c2c1CCCC2,38.3%
4,CC(=O)OCCOc1cc(Cl)c(Cl)cc1Cl,102%
5,CC1(C)CC(=O)C2=C(C1)OC(C(=O)c1ccccc1)C2c1cccc(Oc2ccccc2)c1 (stereo not given),40.7%
6,CC1OC(C(=O)N2CCN(CCO)CC2)CC1COC1CCCCC1 (stereo not given),88.3% [50 µM]
7,COc1ccccc1NC(=O)n1c(=O)cc(C)c2ccc(O)cc21,101%
8,COc1ccc2c(c1)C(c1c[nH]c3ccccc13)(c1c[nH]c3ccccc13)CCO2,28%
9,CC(C)(C)n1cc(-c2ccnc(NCCNS(=O)(=O)c3cccc4ccccc34)c2)c(-c2cccc(O)c2)n1,37.9%
10,COc1cc(C2=Nc3c(N)nc(N)nc3NC(c3cccc(Nc4ccnc5cc(C(F)(F)F)ccc45)c3)C2)cc(OC)c1OC (stereo not given),68.9%
11,Nc1nc(=O)n([C@H]2CC=C(CO)O2)cc1F,102%
12,CS(=O)(=O)c1ccc(/C(=N/NC(N)=S)c2ccc(F)cc2)cc1,93.1%
13,O=c1n(C2OC(CO)C(O)C2O)ccc2nccn12 (stereo not given),95.5%
14,Cc1c(N2CCCCC2)[nH]c2ccccc12,117%
15,O=C1CCc2c(sc3[nH]c(=S)n(-c4cc(C(F)(F)F)cc(C(F)(F)F)c4)c(=O)c23)C1,-8.04% (active)
16,Nc1nc(N)c2c(n1)NC(c1ccc3c(c1)OCO3)CC(c1cccc(Nc3ccncc3)c1)=N2 (stereo not given),66.9%
17,CCCCCCCC/C=C\CCCCCCCCOc1ccc(CC(=O)NCC[N+]2(C)CCCC2)cc1,43.4%
18,Cn1cc(-c2csc(-c3cn(CCO)c4ccc(F)cc34)n2)c2cccnc21,46.4%
19,CCOC(=O)C1=CCC(n2cc(F)c(=O)[nH]c2=O)O1 (stereo not given),121%
20,CC1(C)CC[C@]2(CO)CC[C@]3(C)C(=CC[C@@H]4[C@@]5(C)CCNCC(C)(C)[C@@H]5CC[C@]43C)[C@@H]2C1,79.4%

row,Structure (SMILES),growth
1,O=C(CN1C(=O)NC2NC(=O)NC21)N/N=C/c1cccc([N+](=O)[O-])c1 (stereo not given),80%
2,[2H]C([2H])([2H])Oc1ccc(/C=C/C(=O)/C=C(O)/C=C/c2ccc(OC([2H])([2H])[2H])c(OC([2H])([2H])[2H])c2)cc1OC([2H])([2H])[2H],45.7%
3,Cc1nn(C)c2ncnc(Nc3ccccc3Br)c12,111%
4,COc1cc(NC(=O)c2cncnc2Nc2ccc3c(ccn3Cc3cccc(F)c3)c2)cc(OC)c1,8.48% (active)
5,C=C1CC[C@@H]2[C@](C)(COC(C)=O)[C@H](OC(C)=O)CC[C@@]2(C)[C@@H]1CC(Nc1ccc(S(=O)(=O)Nc2nccc(C)n2)cc1)C1=CCOC1=O (stereo not given in full),9.66% (active)
6,Cc1nc2c(c(-c3ccccc3)n1)Cc1c(ccc3ccccc13)O2,92.2%
7,CCCc1cc(CCC)n2nc(N)nc2n1,95.6%
8,Clc1ccc(C2=Nn3c(nnc3-c3cc(Cl)cc(Cl)c3Cl)SC2)cc1,31.7%
9,CCN(CC)CCN1C(=O)c2c(c(C)c3c(oc4cc(OC)ccc43)c2C)C1=O,77.2%
10,O=C1c2cccnc2C(=O)c2c1c(C(=O)OCCCN1CCOCC1)c1ccccn21,-81.3% (active)
11,CCCCN(CCC#N)C(N)=O,105%
12,O=C(OCC(O)(CO)C(=O)NC12CC3CC(CC(C3)C1)C2)c1ccc(Cl)cc1 (stereo not given),97.6%
13,CC1(C)C2=C(C(=O)N1Cc1ccccc1)C(c1ccco1)N(C(=O)C1CCC1)CCN2 (stereo not given),83.7%
14,CN1CC(c2ccccc2)C(C(=O)c2ccc(Br)cc2)C12C(=O)Nc1ccccc12 (stereo not given),96.1%
15,Nc1ncc(-c2ccc3ncnc(N4CCc5cc(F)c(Cl)cc54)c3c2)cn1,-6.4% (active)
16,CCCCCN(CCCCC)CC(O)c1c(Cl)ccc2ccccc12 (stereo not given),92%
17,CNC(=O)c1cc(Oc2ccc3nc(NC(=O)NC(C)C)sc3c2)ccn1,93.9%
18,Nc1ccc(Cl)c2c(=O)c3ccccc3[nH]c12,84.2%
19,CNC(=O)c1cc(Oc2cccc3nc(NC(=O)Nc4ccc(F)cc4F)ccc23)ccn1,-64.4% (active)
20,N#Cc1c(-c2ccc(F)cc2)cc(-c2cccc(Cl)c2)[nH]c1=O,-25.5% (active)
